From the supplement of paper PMC12808144

System: NHEM-hTERT
Experiment: cell viability relative to DMSO control (fraction of DMSO control); higher = less cytotoxic, active = 0.5 or less
Conditions: 1 µM; 120 h
In short: (§1)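 Cells in 40 µl per well went into 384-well plates pre-spotted acoustically with a TargetMol library of 315 approved anti-cancer drugs, each at 1 µM in duplicate, for 120 h. Seeding was 2500/well for NHEM-hTERT immortalized melanocytes and 1500/well for patient-derived Mel-DCC-11 and its resistant subline Mel-DCC-11-R, which was run alone and with 8 µM of its selecting drug. Luminescence was read with ATPlite 1step. Viability was normalised to vehicle-treated controls and averaged over duplicates.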

Question: With `Cc1ccc(Nc2nccc(N(C)c3ccc4c(C)n(C)nc4c3)n2)cc1S(N)(=O)=O` [Pazopanib] as the compound, how does the cell viability read?
Answer: 0.893 (inactive)

Question: How did the cell viability turn out when `CO[C@H]1C[C@@H]2CC[C@@H](C)[C@@](O)(O2)C(=O)C(=O)N2CCCC[C@H]2C(=O)O[C@H]([C@H](C)C[C@@H]2CC[C@@H](O)[C@H](OC)C2)CC(=O)[C@H](C)/C=C(\C)[C@@H](O)[C@@H](OC)C(=O)[C@H](C)C[C@H](C)/C=C/C=C/C=C/1C` [Rapamycin] was run?
Answer: 0.819 (inactive)

Question: For `Nc1nc(Cl)nc2c1ncn2[C@@H]1O[C@H](CO)[C@@H](O)[C@@H]1F` [Clofarabine], which cell viability is on record?
Answer: 0.53 (inactive)

Question: Which cell viability does the source give for `CN1CCN(c2ccc3nc(-c4c(N)c5c(F)cccc5[nH]c4=O)[nH]c3c2)CC1` [Dovitinib] here?
Answer: 0.972 (inactive)

Question: With `CCN1CCN(Cc2ccc(Nc3ncc(F)c(-c4cc(F)c5nc(C)n(C(C)C)c5c4)n3)nc2)CC1.CS(=O)(=O)O` [abemaciclib mesylate] as the compound, how does the cell viability read?
Answer: 0.896 (inactive)

Question: For `CC[C@@H]1C(=O)N(C)c2cnc(Nc3ccc(C(=O)N[C@H]4CC[C@H](N5CCN(CC6CC6)CC5)CC4)cc3OC)nc2N1C(C)C` [Volasertib], which cell viability is on record?
Answer: 0.872 (inactive)

Question: How did the cell viability turn out when `CC(C)C[C@@H](NC(=O)[C@H](O)[C@@H](N)Cc1ccccc1)C(=O)O.Cl` [Bestatin hydrochloride] was run?
Answer: 1.08 (inactive)

Question: How did the cell viability turn out when `CC1=C(CC(=O)O)c2cc(F)ccc2/C1=C\c1ccc(S(C)=O)cc1` (centres undefined) [Sulindac] was run?
Answer: 0.963 (inactive)

System: Mel-DCC-11-R
Experiment: cell viability relative to DMSO control (fraction of DMSO control); higher = less cytotoxic, active = 0.8 or less
Conditions: 1 µM; 120 h; vemurafenib co-treatment 0 µM
In short: as §1

Question: How did the cell viability turn out when `CCCCCCCCCCCCCCCCOP(=O)([O-])OCC[N+](C)(C)C` [Miltefosine] was run?
Answer: 0.843 (inactive)

Question: For `CC(C)NCC(O)COc1cccc2ccccc12.Cl` (centres undefined) [Propranolol hydrochloride], which cell viability is on record?
Answer: 0.858 (inactive)

Question: With `Nc1nc(=O)c2c(CCc3ccc(C(=O)N[C@@H](CCC(=O)O)C(=O)O)cc3)c[nH]c2[nH]1` [Pemetrexed acid] as the compound, how does the cell viability read?
Answer: 1.22 (inactive)

Question: Which cell viability does the source give for `CC(=O)O[C@]1(C(C)=O)CC[C@H]2[C@@H]3C=C(C)C4=CC(=O)CC[C@]4(C)[C@H]3CC[C@@]21C` [Megestrol acetate] here?
Answer: 1.13 (inactive)

Question: With `CS(=O)(=O)CCNCc1ccc(-c2ccc3ncnc(Nc4ccc(OCc5cccc(F)c5)c(Cl)c4)c3c2)o1.Cc1ccc(S(=O)(=O)O)cc1.Cc1ccc(S(=O)(=O)O)cc1.O` [Lapatinib ditosylate monohydrate] as the compound, how does the cell viability read?
Answer: 1.14 (inactive)

Question: Which cell viability does the source give for `CC1(C)CCC(CN2CCN(c3ccc(C(=O)NS(=O)(=O)c4ccc(NCC5CCOCC5)c([N+](=O)[O-])c4)c(Oc4cnc5[nH]ccc5c4)c3)CC2)=C(c2ccc(Cl)cc2)C1` here?
Answer: 1.04 (inactive)

Question: Which cell viability does the source give for `C[C@@H]1O[C@@H](OC[C@H]2O[C@@H](Oc3c(-c4ccc(O)c(O)c4)oc4cc(O)cc(O)c4c3=O)[C@H](O)[C@@H](O)[C@@H]2O)[C@H](O)[C@H](O)[C@H]1O` [Rutin] here?
Answer: 1.01 (inactive)

Question: `Cc1coc2c1C(=O)C(=O)c1c-2ccc2c(C)cccc12` [Tanshinone I] was tested. Which cell viability did it give?
Answer: 1.03 (inactive)

Question: With `O=C(/C=C/c1ccc(O)cc1)c1ccc(O)cc1O` [Isoliquiritigenin] as the compound, how does the cell viability read?
Answer: 0.834 (inactive)

Question: For `C[C@@H]1C[C@H]2[C@@H]3CCC4=CC(=O)C=C[C@]4(C)[C@@]3(F)[C@@H](O)C[C@]2(C)[C@@]1(O)C(=O)COP(=O)([O-])[O-].[Na+].[Na+]` [Dexamethasone Sodium Phosphate], which cell viability is on record?
Answer: 1.16 (inactive)

Question: `O=c1[nH]c(=O)n([C@H]2C[C@H](O)[C@@H](CO)O2)cc1F` [Floxuridine] was tested. Which cell viability did it give?
Answer: 1.24 (inactive)

Question: `Nc1nc2[nH]nnc2c(=O)[nH]1` [8-Azaguanine] was tested. Which cell viability did it give?
Answer: 1.42 (inactive)

Question: `Oc1cc(O)cc(/C=C/c2ccc(O)c(O)c2)c1` [Piceatannol] was tested. Which cell viability did it give?
Answer: 0.982 (inactive)

Question: How did the cell viability turn out when `Nc1ccn([C@@H]2O[C@H](CO)[C@@H](O)C2(F)F)c(=O)n1` [Gemcitabine] was run?
Answer: 0.869 (inactive)

Question: With `Cc1ccc(Nc2nccc(N(C)c3ccc4c(C)n(C)nc4c3)n2)cc1S(N)(=O)=O` [Pazopanib] as the compound, how does the cell viability read?
Answer: 1.07 (inactive)

Question: `CO[C@H]1C[C@@H]2CC[C@@H](C)[C@@](O)(O2)C(=O)C(=O)N2CCCC[C@H]2C(=O)O[C@H]([C@H](C)C[C@@H]2CC[C@@H](O)[C@H](OC)C2)CC(=O)[C@H](C)/C=C(\C)[C@@H](O)[C@@H](OC)C(=O)[C@H](C)C[C@H](C)/C=C/C=C/C=C/1C` [Rapamycin] was tested. Which cell viability did it give?
Answer: 1.54 (inactive)
